# Measured values from PubChem BioAssay (NCATS).
# Values without a mark were called inactive. Records with an inconclusive call do not appear. A call without a number means that no potency is given here. Activity calls are given as the source filed them. Unless noted, calls come from the whole dose curve; as a rule, active = well fitted curve in the direction sought with a large enough effect; inconclusive = small, poorly fitted or top-dose-only effect, or another doubt; inactive = no such curve, though single readings can be large; an effect the other way counts as inactive or inconclusive.
# What was measured:
# [1] = P-glycoprotein substrates identified in KB-8-5-11 adenocarcinoma cell line, qHTS therapeutic library screen (AID 1346987); conditions: KB-8-5-11 (P-gp overexpressing) viability, CellTiter-Glo, 72 h; series mostly up to 44.5 µM; note: nearly all actives have a fitted effect of over 65% in size
# Method in brief: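 Human cervical adenocarcinoma KB-8-5-11 cells, selected in colchicine to over-express P-gp and assayed without it, were exposed for 72 h to titrated compounds. An ATP-based luminescent viability signal gave AC50.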
# [2] = target: Furin (Homo sapiens) (UniProt P09958); experiment: Furin counterscreen qHTS for Zika virus inhibitors (AID 1347149); conditions: furin enzymatic counterscreen, fluorogenic substrate; series mostly up to 57.5 µM; note: nearly all actives have a fitted effect of over 70% in size; note: potency is the fitted concentration of half-maximal effect
# Method in brief: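 Counterscreen measures cleavage of 2 microM BOC-RVRR-AMC, below its ~15 microM Km, by 5 nM full-length human furin at pH 7.0 after a 15-min compound preincubation. Inhibition derives from the 15-min fluorescence increase at 37C.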
# [3] = S16 Schwann cell PMP22 intronic element firefly luciferase assay (AID 624032); conditions: S16 rat Schwann cells, PMP22 element FLuc, 24 h; series mostly up to 57.5 µM; note: nearly all actives have a fitted effect of over 30% in size
# Method in brief: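 Rat S16 Schwann cells stably carrying firefly luciferase driven by a PMP22 intronic element, in 10% FBS, treated 24 h at 37 C. ONE-Glo luminescence normalized to PTC124 control and DMSO (0%); curves classed by r2, magnitude and activity.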
# [4] = S16 Schwann cell PMP22 intronic element beta-lactamase assay (AID 624044; calls by dose curve; note: nearly all actives have a fitted effect of over 15% in size); conditions: S16 rat Schwann cells, PMP22 element beta-lactamase FRET, 24 h; series mostly up to 38.3 µM
# Method in brief: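 Beta-lactamase reporter under a PMP22 intronic regulatory element in stable S16 rat Schwann cells; 24 h compound exposure. 460 nm blue signal normalized between DMSO (0%) and potassium clavulanate, with 535 nm FRET tracking viability; curves classed by r2 and response.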
# [5] = qHTS assay for small molecule agonists of the antioxidant response element (ARE) signaling pathway (AID 651741; active = well fitted activation curve with a large enough effect in the signal ratio; the % refers to the signal ratio); conditions: HepG2 ARE-bla reporter, beta-lactamase FRET ratio, 16 h; series mostly up to 96 µM
# Method in brief: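 HepG2 ARE-bla reporter cells, 2,000/well; 5 h settle at 37 C/5% CO2; compound pin transfer (23 nL, DMSO); 16 h at 37 C; LiveBLAzer B/G FRET substrate, 2 h RT; fluorescence intensity read.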
# [6] = qHTS assay for small molecule activators of the p53 signaling pathway (AID 651743; active = well fitted activation curve with a large enough effect in the signal ratio, not every such curve was filed as active; the % refers to the signal ratio); conditions: HCT-116 p53RE-bla, beta-lactamase FRET ratio, 16 h; stronger effect = higher value
# Method in brief: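 Reporter: beta-lactamase driven by p53 response elements, stably integrated in HCT-116 cells. Cells seeded at 4,000/well, 5 h preincubation, compound (DMSO) 16 h at 37 C; B/G FRET substrate 2 h RT; fluorescence intensity read.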
# [7] = qHTS assay for small molecule activators of the nuclear factor-kappa B (NF-kB) signaling pathway (AID 651749; active = well fitted activation curve with a large enough effect in the signal ratio; the % refers to the signal ratio); conditions: NF-kB-bla ME-180 cells, beta-lactamase FRET ratio, 16 h; stronger effect = higher value
# Method in brief: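 NF-kB-bla ME-180 cells, 2,000/well; 23 nL compound or DMSO pinned; 16 hr, 37C/5% CO2; beta-lactamase FRET read-out.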
# [8] = qHTS assay for environmental chemicals that activate the Aryl hydrocarbon Receptor (AhR) signaling pathway (AID 651777); conditions: 1A2-DRE human hepatoma cells, luciferase, 24 h; note: potency is the fitted concentration of half-maximal effect; nearly all actives have a fitted effect of over 15% in size
# Method in brief: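 Human hepatoma 1A2-DRE cells, stably carrying a dioxin response element and CYP1A2 promoter driving luciferase, were exposed to compounds for 24 hr at 37 C and 5% CO2. Luciferase signal was then read after 30 min One-Glo at room temperature.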
# [9] = target: Peroxisome proliferator-activated receptor alpha (Homo sapiens) (UniProt Q07869); experiment: qHTS assay for small molecule agonists of the peroxisome proliferator-activated receptor alpha (PPARalpha) signaling pathway (AID 651778); conditions: PathHunter PPARalpha complementation, chemiluminescence, 6 h; stronger effect = higher value
# Method in brief: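 Enzyme-fragment complementation assay in which ligand-bound PPARalpha translocates and forms an active enzyme that generates chemiluminescence. Cells were plated overnight, exposed to compound for 6 hr at 37 C, and then given detection reagent for 60 min at room temperature.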
# [10] = qHTS assay for small molecule agonists of the antioxidant response element (ARE) signaling pathway measured by Nrf2-dependant transcriptional activity - cell viability counter screen (AID 720653; active = well fitted curve in the direction sought with a large enough effect in the repeat runs; an effect the other way counts as inactive or inconclusive); conditions: ARE-bla HepG2 viability, CellTiter-Glo ATP luminescence, 16 h; stronger effect = lower value
# Method in brief: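 ARE-bla HepG2 cells treated with compounds for 16 h at 37C; this counter screen measures viability as intracellular ATP by CellTiter-Glo luminescence after 30 min at room temperature.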
# [11] = qHTS assay for cell viability of HEK293 cells (AID 743288); conditions: ATP luminescence (CellTiter-Glo), 18 h, stronger effect = lower value; note: nearly all actives have a fitted effect of over 50% in size
# Method in brief: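 ATP luminescence (CellTiter-Glo) reports metabolically competent cell number after parental HEK293 cells, 2,000/well, were treated with DMSO-dissolved compounds for 18 h at 37 C; reagent incubation 30 min, room temperature.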
# [12] = qHTS assay for cell viability of the p53RE-bla HCT-116 cell line (AID 743292); conditions: p53RE-bla HCT-116 viability, ATP luminescence, 16 h; series mostly up to 95 µM; note: nearly all actives have a fitted effect of over 55% in size
# Method in brief: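 CellSensor p53RE-bla HCT-116 cells, 4,000/well, preincubated 5 h at 37 C, then exposed to compounds in DMSO for 16 h at 37 C. Viability read as CellTiter-Glo luminescence (intracellular ATP) after 30 min at room temperature.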
# Chain of Furin (Homo sapiens) (P09958 whole entry, looked up): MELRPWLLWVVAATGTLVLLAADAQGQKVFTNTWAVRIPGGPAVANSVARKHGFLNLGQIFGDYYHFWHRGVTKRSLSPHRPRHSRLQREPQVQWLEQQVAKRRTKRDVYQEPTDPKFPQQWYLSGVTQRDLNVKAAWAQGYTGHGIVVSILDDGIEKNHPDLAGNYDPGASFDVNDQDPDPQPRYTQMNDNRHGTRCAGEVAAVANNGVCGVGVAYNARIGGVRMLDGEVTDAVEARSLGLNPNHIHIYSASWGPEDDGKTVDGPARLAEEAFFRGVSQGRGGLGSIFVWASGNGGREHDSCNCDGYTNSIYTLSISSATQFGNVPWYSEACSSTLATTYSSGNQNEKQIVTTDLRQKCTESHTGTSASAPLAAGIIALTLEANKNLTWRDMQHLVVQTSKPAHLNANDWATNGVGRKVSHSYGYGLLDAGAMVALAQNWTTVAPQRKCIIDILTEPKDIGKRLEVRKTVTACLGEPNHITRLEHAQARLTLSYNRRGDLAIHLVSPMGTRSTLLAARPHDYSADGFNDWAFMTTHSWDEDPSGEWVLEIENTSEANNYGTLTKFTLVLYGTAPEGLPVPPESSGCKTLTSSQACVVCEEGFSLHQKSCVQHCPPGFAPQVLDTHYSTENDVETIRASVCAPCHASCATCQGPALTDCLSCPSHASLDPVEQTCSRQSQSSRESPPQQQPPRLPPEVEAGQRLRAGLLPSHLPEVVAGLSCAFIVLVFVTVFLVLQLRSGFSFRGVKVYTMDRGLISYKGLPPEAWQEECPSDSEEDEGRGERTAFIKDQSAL
# Chain of Peroxisome proliferator-activated receptor alpha (Homo sapiens) (Q07869 whole entry, looked up, the tested form may be a part): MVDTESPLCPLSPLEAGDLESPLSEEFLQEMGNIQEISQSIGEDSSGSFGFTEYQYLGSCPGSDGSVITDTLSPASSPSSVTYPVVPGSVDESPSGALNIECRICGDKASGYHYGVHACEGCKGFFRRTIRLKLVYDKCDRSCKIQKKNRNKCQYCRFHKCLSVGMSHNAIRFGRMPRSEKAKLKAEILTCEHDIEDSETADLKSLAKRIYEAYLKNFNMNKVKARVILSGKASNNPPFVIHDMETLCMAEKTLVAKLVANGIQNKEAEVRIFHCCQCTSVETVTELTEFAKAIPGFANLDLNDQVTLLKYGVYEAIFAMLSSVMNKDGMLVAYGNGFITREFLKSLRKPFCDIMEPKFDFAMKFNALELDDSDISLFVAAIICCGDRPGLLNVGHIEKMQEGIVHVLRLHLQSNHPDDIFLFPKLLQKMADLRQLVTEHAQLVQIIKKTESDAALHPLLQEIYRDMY
smiles,measurement,setting,value
COc1c(C)c(OCC(O)C(C)(C)O)cc2c1CNC2=O (centres undefined),Potency,[1],inactive
CC(=O)Nc1cccc2c1c(Sc1ccc(Cl)cc1)c(C)n2CC(=O)O,Potency,[1],inactive
C/C=C(\C)C(=O)OC1CC2C(CC=C3CC(OC4CC(OC)C(OC5CC(OC)C(OC6CC(OC)C(OC7CC(OC)C(OC8CC(OC)C(OC9OC(CO)C(O)C(O)C9O)C(C)O8)C(C)O7)C(C)O6)C(C)O5)C(C)O4)CCC32C)C2(O)CCC(C(C)=O)C12C (centres undefined),outcome,[1],inactive [at 9.29 µM]
C[C@@H]1C(=O)O[C@H](C)[C@H]1C[C@@H](O)[C@](C)(O)[C@H]1CC[C@@]2(O)C3=CC(=O)[C@@H]4C[C@@H](O)[C@@H](O)C[C@]4(C)C3CC[C@]12C (some centres undefined),Potency,[1],inactive
COc1cc2c(c(O)c1OC/C=C(\C)CC/C=C(/C)CCC=C(C)C)CN(C(CCC(=O)O)C(=O)O)C2=O (centres undefined),Potency,[1],inactive
same,Potency,[2],inactive
Nc1nc(COC(=O)c2ccc([N+](=O)[O-])cc2)nc(Nc2ccccc2)n1,Potency,[1],inactive
O=C(O)C1(c2ccc(-c3ccc(Cl)c(Cl)c3)c(F)c2)CC1,Potency,[1],inactive
same,Potency,[2],inactive
COC(=O)C[C@H]1C(C)(C)[C@H](OC(=O)C(C)C)C2CC3=C4CC(=O)O[C@@H](c5ccoc5)[C@]4(C)CCC3[C@@]1(C)C2=O (some centres undefined),Potency,[1],inactive
Oc1ccc2c(-c3c(-c4ccccn4)nn4c3CCC4)ccnc2c1,Potency,[1],inactive
O=C(NC1Cc2ccccc2N(C[C@@H](O)CO)C1=O)c1cc2cc(Cl)sc2[nH]1 (some centres undefined),Potency,[1],inactive
Nc1ccc(-n2nc(C(F)(F)F)cc2C(F)(F)F)cc1,Potency,[1],inactive
O=C(O)c1cc(C(F)(F)F)ccc1N1CC[C@H](OCc2ccccn2)C1,Potency,[1],inactive
COc1cc(O)c2c(c1Cl)CC(C)OC2=O (centres undefined),Potency,[1],inactive
COc1ccc(CCC(=O)O)c(O[C@@H]2O[C@H](CO)[C@@H](O)[C@H](O)[C@H]2O)c1,Potency,[1],inactive
COc1cc(Nc2ccc([N+](=O)[O-])cc2C(=O)O)cc2ccccc12,Potency,[1],inactive
same,Potency,[2],inactive
C=C1CCC2C(C)(C)CCC[C@]2(C)[C@H]1CC/C(C)=C/C(=O)O (some centres undefined),Potency,[1],inactive
same,Potency,[2],inactive
CC1(C)C2CC[C@@]34CC(CC[C@H]3[C@]2(C)CC[C@@H]1O[C@@H]1O[C@H](CO)[C@@H](O)[C@H](O)[C@H]1O)[C@](C)(O)C4 (some centres undefined),Potency,[1],inactive
CC1CC2OCC3(O)CCC(O)C(C14CC(c1ccoc1)OC4=O)C23CO (centres undefined),Potency,[1],inactive
CCOC(=O)C(CCc1ccccc1)NC(C)C(=O)N1Cc2ccccc2CC1C(=O)O (centres undefined),outcome,[3],inactive
same,outcome,[4],inactive
same,Potency,[1],inactive
COc1cc(/C=C/c2ccccc2)c(C(=O)O)c(O)c1CC=C(C)C,Potency,[1],inactive
same,Potency,[2],19.3 µM (active)
COc1cccc(CNc2ccc(S(=O)(=O)Nc3nc4ccccc4s3)cc2)c1O,Potency,[1],inactive
same,Potency,[2],inactive
CC(=O)OC12CC(C)C(OC(=O)c3ccccc3)C1/C=C(/C)C(OC(=O)c1ccccc1)CC(=O)C(C)(C)/C=C/C(C)C2=O (centres undefined),Potency,[1],inactive
same,Potency,[2],inactive
C/C=C/C1OC2=C(C(=O)OC2(C)O)C(O)C1O (centres undefined),Potency,[1],inactive
C=CC1(C)C=C2CC[C@H]3[C@@](C)(C(=O)O)CCC[C@]3(C)C2CC1 (some centres undefined),Potency,[1],inactive
same,Potency,[2],inactive
CC1C(O)C(O)C2C(C(=O)OCCc3ccc(O)cc3)=COC(O[C@@H]3O[C@H](CO)[C@@H](O)[C@H](O)[C@H]3O)C12 (some centres undefined),Potency,[1],inactive
same,Potency,[2],inactive
O=C(/C=C/C=C/c1ccc2c(c1)OCO2)N1CCCCC1,outcome,[5],inactive
same,activation,[6],-2.18%
same,activation,[7],-1.08%
same,Potency,[8],14.1 µM (active)
same,max response,[9],-0.461%
same,max response,[10],3.3%
same,max response,[11],-12.5%
same,outcome,[12],inactive
same,Potency,[1],inactive
COC(=O)C1=COC(OC2OC(CO)C(O)C(O)C2O)C2C(C)C(OC(=O)/C=C/c3ccc(O)cc3)C(O)C12 (centres undefined),Potency,[1],inactive
C/C1=C\CC(C)(C)/C=C/C/C(C(=O)O)=C/CC1,Potency,[1],inactive
O=[N+]([O-])c1cc(Cl)ccc1S(=O)(=O)N1CCN(Cc2ccccc2)CC1,Potency,[1],inactive
CC(=O)OC[C@]12[C@H](OC(C)=O)[C@H](OC(=O)c3ccccc3)[C@@H]3[C@@H](OC(C)=O)[C@]1(OC3(C)C)[C@H](C)C[C@H](OC(=O)c1ccccc1)[C@@H]2OC(=O)c1ccccc1,Potency,[1],inactive
